Sm TGR block – inhibitors of Schistosoma mansoni thioredoxin glutathione reductase; purified TGR, DTNB reduction, TNB absorbance 405 nm; Potency, µM (series often up to 114 µM), for inactives: top-dose activity change, negative = inhibition, most hits filed as inhibitors; actives 3% (n = 360,000); further: potency means the concentration at half of the fitted maximal effect; on the % scale 0 is the no-effect control and ±100 the full control effect; nearly all actives have a fitted effect of over 60% in size
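TGR 20 nM + NADPH 100 uM (dispensed conc.), cpd preinc 15 min RT; start with NADPH (500 uM addition) then DTNB (15 mM addition). Kinetic TNB absorbance, 405 nm filter. Four-parameter Hill fit across titration.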
Pf growth 48h – inhibits P. falciparum growth in the first generation, 48 h | P. falciparum luciferase growth in erythrocytes, 48 h | actives 5.9% (n = 310,000) | Potency, µM (titrated, usually from 28.7 µM), inactives show at the highest dose activity change, negative = inhibition, most hits filed as inhibitors | AID 504832; further: potency means the concentration at half of the fitted maximal effect; on the % scale 0 is the no-effect control and ±100 the full control effect
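A one-generation exposure of luciferase-tagged malaria parasites in RPMI 1640/Albumax erythrocyte culture, 37 C and 5% CO2. Inhibition is inferred from decreased luminescence after adding detection reagent.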
Shiga inhibitor – blocks Shiga toxin action in Vero cells; inhibition, % at 38.7 µM; actives 9.2% (n = 290,000); AID 2315; Vero cells, Shiga toxin protein synthesis inhibition reporter; in the data active means inhibition mostly above about 28%, no sharp cut-off; inactive means mostly below about 43%; further: 0% is about no effect
Pf growth 96h – inhibits malaria parasite growth, 96 h; P. falciparum luciferase reporter growth, 96 h; Potency, µM (top dose mostly 28.7 µM), for inactives: top-dose activity change, negative = inhibition, most hits filed as inhibitors; actives 6.9% (n = 320,000); further: potency means the concentration at half of the fitted maximal effect; on the % scale 0 is the no-effect control and ±100 the full control effect
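P. falciparum expressing integrated firefly luciferase grown in erythrocytes (2% hematocrit, 0.05% parasitemia final) with compounds for 96 hours at 37 C, 5% CO2. Growth inhibition read as loss of luminescence after adding luciferase detection reagent.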
Cycloheximide cs – counter-screen for Shiga toxin inhibitors: cycloheximide protein synthesis inhibition; max response, %; cell reporter, cycloheximide protein synthesis inhibition counterscreen; actives 12% (n = 300,000); in the data active means max response mostly above about 13%, no sharp cut-off; inactive means mostly below about 14%; further: read at 38.3 µM for the half of the compounds with a filed dose; 0% is about no effect
NS1 function inh – inhibitors of influenza NS1 protein function. Potency, µM (doses to about 46.1 µM), inactives show at the highest dose activity, positive = more growth. actives 0.4% (n = 270,000); calls by dose curve; further: potency means the concentration at half of the fitted maximal effect; actives are rising curves; nearly all actives have a fitted effect of over 50% in size
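In this qHTS, NS1 from influenza A is expressed in budding yeast, where it slows growth. Cells are switched from glucose to 2% galactose medium (pH 6.0, -URA), treated with compound, and growth recovery is read at OD600.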
An asterisk follows results filed as active; i = inactive; ? = inconclusive; · = no result shown. This is a sample that favours compounds with a hit; in the whole collection about 21% have one here. Unless noted, the call rests on the fitted dose curve; in most records, active means well fitted curve in the direction sought with a large enough effect; inconclusive means small, poorly fitted or top-dose-only effect, or another doubt; inactive means no such curve, though single readings can be large; an effect the other way counts as inactive or inconclusive.

SMILES	Sm TGR block	Pf growth 48h	Shiga inhibitor	Pf growth 96h	Cycloheximide cs	NS1 function inh
Cc1cc(C)cc(NC(=O)CSCc2cc(=O)c3cc(Cl)ccc3[nH]2)c1	2.9%	·	·	·	·	·
CCOCCc1nnc(NC(=O)c2cccc(F)c2)s1	4.1%	82.2%	40.9*	·	20.1*	-31.8%
O=C(C[n+]1ccccc1)NNc1ccccc1	?	-2.3%	·	?	·	·
CCCCNC(=O)c1ccc2c(c1)ncn2-c1cc(OC)ccc1OC	19.9%	·	·	·	·	·
O=C(NC(=S)Nc1cccnc1Cl)c1ccco1	?	144.2%	55.0*	26.3%	21.2*	·
COC(=O)CSc1nnc(CCc2ccccc2)n1C	12.3%	-7.8%	-7.8	?	3.5	-4.0%
Cc1nc(SC(C)C(=O)NC2CCCCC2C)c2c(C)c(C)sc2n1 (stereo not drawn)	-7.3%	7.6%	3.1	14.7µM*	-3.2	5.1%
CCN(CC)S(=O)(=O)c1ccc2c(c1)nc(-c1ccccn1)n2C	?	87.4%	82.9*	66.4%	23.4*	-3.6%
CCCCCC(=O)Cc1cc(O)cc2c1C(=O)Oc1cc(O)c(C(=O)O)c(CCCCC)c1O2	35.5µM*	-4.5%	-7.9	?	-2.8	6.9%
Cc1nc(SCc2c(F)cccc2Cl)n[nH]1	-0.4%	26.5%	23.6	11.0%	14.8*	-7.1%
Cc1cc(C(=O)Nc2cccnc2)cs1	1.1%	61.9%	15.2	14.0%	11.8*	-8.9%
CCOc1ccc(-c2[nH]ncc2-c2ccc(OC)c(OC)c2)c(O)c1	-1.3%	?	-10.5	-27.4%	-6.4	?
O=C(c1cc(-c2ccccc2Cl)nc2ccccc12)N1CCOCC1	-20.4%	-7.0%	11.9	0.37µM*	-4.2	16.9%
N#Cc1c(NC(=O)CSc2nc(N)cc(=O)[nH]2)sc2c1CCCCCC2	9.4%	-0.6%	-5.8	25.7%	-2.7	-15.0%
O=C(c1ccc(CNS(=O)(=O)c2ccccc2)cc1)N1CCC2(CC1)OCCO2	39.8µM*	55.0%	87.0	8.28µM*	52.0	-10.1%
Cc1cccc(NC(=O)Cn2c(=O)c3cccn3c3ccccc32)c1C	-1.8%	·	·	·	·	·
CCOc1ccc(-c2ccc(CO)o2)cc1N	-0.7%	·	·	·	·	·
CCOC(=O)[C@H]1[C@H]2COc3ccc(C)cc3[C@@H]2N2C(=O)CN(Cc3ccccc3)C(=O)[C@@]12C	3.8%	?	·	?	·	·
CC(O/N=C\c1ccccc1O)C(=O)Nc1ccccc1C(=O)N1CCOCC1 (stereo not drawn)	1.5%	?	-7.8	-14.6%	4.4	18.5%
Cc1cc2oc(=O)c(CC(=O)O)c(C)c2c2occ(-c3ccccc3)c12	-1.8%	·	·	·	·	·
O=C(Nc1cccnc1)c1ccc(Br)c(S(=O)(=O)N2CCCC2)c1	-3.9%	13.1µM*	10.5	?	2.9	-2.1%
Cc1ccc2c(C(=O)CN3CCC(C(N)=O)CC3)c(C)[nH]c2c1	35.5µM*	13.7%	-5.3	9.7%	0.6	0.2%
COc1ccc(F)cc1S(=O)(=O)NCC(c1ccco1)N1CCc2ccccc2C1 (stereo not drawn)	-11.3%	?	·	?	·	·
O=C(c1cccc(F)c1)N1CCN(C(=O)c2cc(-c3ccc(Cl)cc3Cl)on2)CC1	?	-10.1%	-2.0	-17.0%	-1.9	?
Cn1nccc1C(=O)N/N=C/c1c(O)ccc2ccccc12	-21.7%	2.62µM*	46.9*	10.4µM*	28.0*	-11.9%
SMILES	Sm TGR block	Pf growth 48h	Shiga inhibitor	Pf growth 96h	Cycloheximide cs	NS1 function inh
CCc1cc(C(=O)Cc2nc3ccccc3s2)c(O)cc1OCC(=O)O	16.0%	65.9%	-1.9	88.2%	-1.9	?
CCOc1ccc(N/C(SCc2cccc([N+](=O)[O-])c2)=C(/C#N)C(N)=O)cc1	2.1%	?	17.1	21.4%	13.4	·
Cc1cccc(Nc2nnc(SCC(=O)c3c(N)n(C4CC4)c(=O)[nH]c3=O)s2)c1	-10.0%	-17.6%	·	6.57µM*	·	·
COC(=O)Cc1ccc2oc(-c3cccnc3)nc2c1	0.6%	i	88.0*	36.9%	48.8*	·
O=C(CC(=O)NC1CCCCC1)N/N=C/c1ccccc1[N+](=O)[O-]	-10.4%	130.1%	46.6*	?	29.3*	9.2%
CCOc1ccc(C(=O)COC(=O)CC)cc1	-26.0%	-13.5%	41.7*	?	22.6*	1.8%
COC(=O)c1ccc(NC(=S)NNC(=O)c2ccccc2)cc1	8.0%	17.3%	42.3	?	25.7*	-1.7%
CN(C)CCn1c(=O)n(-c2ccc(F)cc2)c(=O)c2c3c(sc21)CCCCC3	20.0%	?	-8.1	?	2.5	10.4%
O=C(COC(=O)c1cccc(Br)c1)NCCNC(=O)COC(=O)c1cccc(Br)c1	-6.3%	0.465µM*	-14.5	0.415µM*	-2.7	-5.4%
CCCNc1cc(C)c(C#N)c2nc3ccccc3n12	5.7%	-0.8%	-8.5	-23.1%	-3.5	1.9%
Cc1cc(C)n2c(SCC(=O)Nc3ccccc3C#N)nnc2n1	-1.4%	-22.4%	·	?	·	·
CC(C)NS(=O)(=O)c1ccc(NC(=O)NC2CCCCC2)cc1	-5.0%	-7.2%	19.9	?	14.1*	6.2%
Cc1cc(-c2ccc(C)c(S(=O)(=O)NCCCN3CCN(c4ccccc4F)CC3)c2)on1	9.4%	?	5.2	4.65µM*	5.0	-19.3%
O=C(Nc1ccc(CN2CCS(=O)(=O)CC2)cc1)c1ccc(Cl)cc1	-10.3%	-6.8%	37.8	-6.7%	15.6*	5.5%
CCN(CC)S(=O)(=O)c1ccc(N2CCOCC2)c(NC(=O)c2c3c(nc4ccccc24)CCC3)c1	5.2%	7.38µM*	-2.9	4.65µM*	-2.5	5.1%
CCCCCc1ccc(-c2ccc(/C=C/C(=O)O)cc2)nc1	-24.2%	72.2%	55.4*	25.2%	44.2*	-33.2%
COc1cc(C#N)ccc1OCC(=O)Nc1cccc(S(=O)(=O)N2CCCC2)c1	6.8%	9.28µM*	-4.7	8.28µM*	2.9	·
C1CSC2(N1)C1CC3CC(C1)CC2C3 (stereo not drawn)	0.0%	34.5%	-10.5	-4.5%	-2.9	-2.5%
COc1ccc(Cn2nnnc2CN2CCOCC2)cc1	-0.2%	-3.8%	4.1	13.1µM*	-1.7	-2.2%
COc1ccc(CC(=O)NC(C)CCc2ccccc2)cc1OC (stereo not drawn)	9.3%	-11.6%	24.2	6.4%	-2.2	1.0%
Cc1ccnc(NC(=S)NC(=O)c2ccco2)c1	37.9%	106.1%	96.1*	186.9%	39.8*	6.5%
CCc1ccc(-c2cc(C)no2)cc1S(=O)(=O)NCCc1ccccc1	1.2%	-29.8%	19.2	?	35.4*	-49.3%
